PI4K2A block: blocks human PI4K2A kinase activity; activity change, negative = inhibition, % at 76.9 µM; purified PI4K2A, ADP-Glo luminescence, 1 h; hits give low values; Q9BTU6; AID 1346378; 0.13% of 420,000 active; in the data active means activity change below about -50%; inconclusive means mostly about -30% to -49%
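In this quantitative HTS, ADP production by PI4K2A was quantified luminescently after 1 h at ambient temperature; 100 microM adenosine served as plate-quality control.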
RGS4 inhibitor: blocks human RGS4-accelerated GTP hydrolysis; Transcreener GDP fluorescence polarization, RGS4-accelerated GTP hydrolysis; Potency, µM (highest dose often 114 µM), most hits filed as inhibitors; 0.039% of 390,000 active; active means well fitted inhibition curve with a large enough effect; inconclusive means small, poorly fitted or top-dose-only effect; inactive means no such curve, though single readings can be large or run the other way; further: nearly all actives have a fitted effect of over 75% in size
Target sequence (P49798 whole entry, looked up): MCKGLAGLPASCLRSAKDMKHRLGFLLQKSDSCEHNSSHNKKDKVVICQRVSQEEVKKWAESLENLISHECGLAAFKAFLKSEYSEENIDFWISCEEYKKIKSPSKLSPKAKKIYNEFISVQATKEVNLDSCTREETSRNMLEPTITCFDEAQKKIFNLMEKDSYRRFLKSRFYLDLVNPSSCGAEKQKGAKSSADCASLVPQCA
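MLSMR compounds (23 nl, pin-transferred) preincubated 10 min at room temperature with a 500nM (2x) first reagent, then RGS4 at 900nM (2x) plus Transcreener GDP mix added; fluorescence polarization (620/688 nm) read before and after 90 min at 30 °C.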
pAkt inh: Akt phosphorylation inhibition; Neuro2A IGF-stimulated pAkt S473 HTRF, 20 min; hits give low values; activity change, % for hits at 50 µM; 0.32% of 360,000 active; AID 651550; in the data active means activity change below about -80%; inconclusive means mostly about -51% to -80%
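Single-point screen (50 µM final compound) in Neuro2A cells stimulated 20 min with 6 nM IGF at 37 deg C. After lysis, Ser473-phosphorylated Akt read by HTRF (ex 330 nm, em 615/665 nm) as the 665/615 ratio.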
D3 antag: antagonists of human D3 dopamine receptor. D3R cells, DiscoveRx beta-arrestin luminescence, antagonist mode; hits give low values. P35462. AID 652054. max response, negative = inhibition, %. 2.5% of 360,000 active; in the data active means max response below about -50%; inconclusive means no clear call, values can overlap the other calls
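Cells expressing the human receptor were seeded at 1500 cells/well, incubated overnight at 37 degrees C in 5% CO2, then exposed to library compounds with dopamine controls for 90 minutes at 37 degrees C before luminescent detection.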
LDHA block: blocks human lactate dehydrogenase A; P00338; purified LDHA, NADH/diaphorase-resazurin fluorescence; hits give low values; activity change, % (values are at about 110 or 230 µM); 0.15% of 480,000 active; in the data active means activity change below about -30%; inconclusive means mostly about -25% to -30%
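Remaining NADH was detected by diaphorase (0.133 mg/mL) converting 37 µM resazurin to fluorescent resorufin, read at 0 and 20 minutes. The preceding 5-minute room-temperature reaction used 2 nM LDHA, 0.2 mM sodium pyruvate and 0.06 mM NADH at pH 7.4.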
D3 ag: activates the human D3 dopamine receptor; max activation, %; D3R DiscoveRx beta-arrestin cells, luminescence, 90 min; P35462; 0.58% of 410,000 active; in the data active means max activation above about 30%
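Agonist mode: compounds and dopamine controls were applied to plated cells for 90 min at 37 degrees C after an overnight attachment at 1500 cells/well. Luminescent read-out followed 30 - 60 minutes at room temperature with DiscoveRx detection reagent.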
Hits are given with their value; n = inactive; u = inconclusive; x = no result given; [ ] = dose if it differs, or a comment. In the library only some 2.8% were active in any assay of this set; here they are far more common.

SMILES	PI4K2A block	RGS4 inhibitor	pAkt inh	D3 antag	LDHA block	D3 ag
CCCCOCCCNC(=O)c1c(-c2ccccc2)noc1C	n	n	-121.6%	n	n	n
O=S(=O)(N(Cc1ccccc1)[C@@H](CO)Cc1ccccc1)N(Cc1ccccc1)[C@@H](CO)Cc1ccccc1	n	n	n	n	n	84
COc1ccc(NC(=O)CCS(=O)(=O)c2nc(-c3cccs3)cc(C(F)(F)F)n2)cc1	n	n	x	x	n	n
N#Cc1ccc(CSc2nc(N)cc(N)n2)cc1	n	n	n	-55.2	n	n
Cc1nn2c(=O)cc(COc3ccc(/C=C(\C#N)C(=O)Nc4ccc(F)cc4)cc3)nc2s1	n	n	x	x	n	78
CC(C)C[C@H](CO)N(Cc1ccccc1)S(=O)(=O)N(Cc1ccccc1)[C@@H](CO)CC(C)C	n	n	n	n	n	59
Cc1ccc(CN(C)c2cc(C(=O)N3CCOCC3)c3ccccc3n2)cc1	x	x	x	x	n	x
Cc1cc(OCC(=O)Nc2ccc(CCO)cc2)c2c(C)cc(=O)oc2c1	x	x	x	x	n	x
CC(Oc1ccc(Cl)cc1Cl)C(=O)Nc1ccc2oc(=O)ccc2c1 (configuration not stated)	x	x	x	x	n	x
COc1cccc(-c2cccc3c2NC(=O)C3(C)Cc2cccc(F)c2)c1 (configuration not stated)	n	x	n	-70	n	n
CCN(CC)CCCNCC(=O)Nc1cc(C)on1	n	n	n	n	-30.2	n
COc1ccc(Cc2nnc(NC(=O)C3CC(=O)N(c4ccccc4C)C3)s2)cc1OC (configuration not stated)	n	n	n	-64	n	n
O=C(OCCOCCN=C1NS(=O)(=O)c2ccccc21)c1ccncc1	n	n	-107%	n	n	n
COc1ccc2c(C)c(CC(=O)NCCCn3ccnc3)c(=O)oc2c1OC	x	x	x	x	n	x
COc1cccc(C(=O)Nc2c(NCC3CCCCC3)c3ccccc3oc2=O)c1	x	x	x	x	n	x
CCn1cc([N+](=O)[O-])c(C(=O)N2N=C(c3ccc(Cl)c(Cl)c3)CC2c2ccccc2O)n1 (configuration not stated)	n	n	n	n	n	n
Cc1cc(N2CCN(C)CC2)nc2ccc(NC(=O)c3ccc4c(c3)OCO4)cc12	n	u	n	-76	n	n
COC(=O)[C@]1(C)N[C@H](CN(C)C(=O)Nc2ccc(OC)cc2)[C@@H]2C(=O)N(Cc3ccccc3)C(=O)[C@@H]21	n	n	n	n	n	34
CC1=CC(=O)C(C(C)C)=C/C1=N/OS(=O)(=O)c1ccccc1	n	n	n	-78.7	n	n
CCN(CCCNC(=O)c1cc2c(-c3cccc(OC)c3)nn(C)c2s1)Cc1ccccc1	n	n	n	-53.9	n	n
FC(F)Oc1ccc(-c2ccnc(=S)[nH]2)cc1	x	x	x	x	n	x
CC1=NN(c2ccccc2)C(=O)C1N=Nc1ccccc1 (configuration not stated)	n	n	n	n	n	n
O=C(Nc1cccc(Cl)c1)Nc1nnc([C@@H]2C[C@H](O)[C@@H](CO)O2)s1	n	x	n	n	n	n
CCOC(=O)c1ccc(-n2c(=S)sc3c(=O)[nH]c(C)nc32)cc1	n	u	n	n	n	51.0
CCCOc1ccc(N)cc1N	-58	u	n	n	n	n
SMILES	PI4K2A block	RGS4 inhibitor	pAkt inh	D3 antag	LDHA block	D3 ag
CC(Sc1nc2ccc(F)cc2c(=O)[nH]1)C(=O)NC1CCCCC1 (configuration not stated)	x	x	x	x	n	x
COCCN(Cc1cc2ccccc2[nH]c1=O)C(=O)c1cc(OC)cc(OC)c1	x	x	x	x	n	x
COc1ccc2cc3cc(C(=O)NCCN4CCc5ccccc5C4)oc3nc2c1	n	n[11.4 µM]	n	u	n	n
CCN(CC)C(=O)Cn1nc(-c2ccc(C)c(S(=O)(=O)N(C)C)c2)c2ccccc2c1=O	x	x	x	x	n	x
O=C(NCc1ccc2c(c1)OCO2)c1cc(-c2ccccc2Cl)on1	n	n	n	-58.8	n	n
COc1ccc(OC)c(NC(=O)Cn2c(CCC(=O)O)ccc2-c2cccs2)c1	n	n	-119.2%	n	n	n
O=C(NC[C@@H]1CCCO1)c1cccc2c1C(=O)c1ccc(Cl)cc1S2(=O)=O	n	n	n	n	n	n

Compound activity deposited in PubChem BioAssay by National Center for Advancing Translational Sciences (NCATS).
